The record followed here is PubChem BioAssay (EPA / NIEHS).

Results filed as inconclusive are left out. Active and inactive are the calls of the source. The calls were made as follows, unless noted: active = hit-call score of the fitted dose curve at least 0.9, where 1 is the maximum; inactive = score below 0.9.

Test [1] in a line: APR_HepG2_CellCycleArrest_24hr: Apredica 24-hour HepG2 Assay for Cell Cycle Arrest (AID 2282905).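 Also: cell cycle arrest scored as ratio of 2N to 4N nuclear DNA content.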 Particulars: imaging, actives raise or lower the signal. A digest of the protocol:
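Compounds at 0.39–200 uM (0.5% DMSO) for 24 h, then fixed and Hoechst 33342 stained. Cell-cycle analysis of nuclear DNA content by high-content imaging, fitted bidirectionally versus DMSO.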

Test [2] in a line: APR_HepG2_NuclearSize_24hr: Apredica 24-hour HepG2 Assay for Nuclear Size (AID 2282907). Particulars: high-content imaging, actives raise or lower the signal. A digest of the protocol:
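HepG2 cells exposed 24 h to compounds at 0.39–200 uM (0.5% DMSO), fixed, Hoechst 33342 stained and imaged at 20x; nuclear diameter measured by automated image analysis, fitted bidirectionally against DMSO controls.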

The nature of test [3]: APR_HepG2_CellLoss_24hr: Apredica 24-hour HepG2 Assay for Cell Loss (AID 2282908).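 As to AC50: fit in both directions so a hit may be cell loss or gain.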 Particulars: high-content imaging. A digest of the protocol:
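HepG2 cells exposed 24 hr to 0.39–200 uM compound in duplicate at 0.5% v/v final DMSO. Cells fixed in 3.7% formaldehyde and Hoechst 33342-stained. Cell number came from nuclear imaging at 20x. Bidirectional fit versus DMSO.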

Test [4] in a line: APR_HepG2_MicrotubuleCSK_24hr: Apredica 24-hour HepG2 Assay for Microtubule CSK Stabilty (AID 2282909). Particulars: HepG2 microtubule cytoskeleton imaging, actives raise or lower the signal. A digest of the protocol:
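HepG2 cells were treated 24 hr with compound at 0.39–200 uM in duplicate (0.5% DMSO final), then fixed and permeabilized. Alpha-tubulin immunofluorescence was imaged by high-content microscopy, with bidirectional fitting against DMSO and taxol as positive control.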

Test [5] in a line: APR_HepG2_MitoticArrest_24hr: Apredica 24-hour HepG2 Assay for Mitotic Arrest (AID 2282910). Particulars: high-content imaging, actives raise or lower the signal. A digest of the protocol:
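HepG2 human liver cells were exposed to compounds at 0.39–200 uM (10 concentrations, duplicate) in 0.5% v/v DMSO for 24 hr, then fixed and immunostained for phospho-histone H3 with Hoechst 33342. Mitotic arrest came from HCS fluorescent imaging, fitted bidirectionally against DMSO.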

Test [6] can be described thus: APR_HepG2_MitoMembPot_24hr: Apredica 24-hour HepG2 Assay for Mitochondrial Membrane Potential (AID 2282911). Particulars: imaging, actives raise or lower the signal. A digest of the protocol:
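Human hepatoma HepG2 cultures received ten compound concentrations up to 200 uM for 24 hr. Membrane-potential dye signal, captured by automated fluorescence microscopy, was scored for gain or loss against DMSO controls.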

Test [7] can be described thus: APR_HepG2_MitoMass_24hr: Apredica 24-hour HepG2 Assay for Mitochondrial Mass (AID 2282912). Particulars: high-content imaging, actives raise or lower the signal. A digest of the protocol: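 HepG2 cells exposed 24 hr to 0.39–200 uM compound, 0.5% v/v DMSO, in duplicate. Stained before fixation with 250 nM MitoTracker Red CMXRos for 30 min, then imaged at 20x with Hoechst nuclei. Fitted in both directions against DMSO.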

Test [8] can be described thus: APR_HepG2_p53Act_24hr: Apredica 24-hour HepG2 Assay for p53 Activation (AID 2282913).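 Also: p53 protein immunofluorescence averaged per cell in HepG2 with Hoechst nuclei.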 Particulars: high-content imaging, actives raise or lower the signal. A digest of the protocol: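 Automated fluorescence imaging quantifies p53 immunostaining in HepG2 cells after a 24 hr exposure (0.39–200 uM, duplicate, 0.5% DMSO). Nuclei are located by Hoechst 33342 staining.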

The nature of test [9]: APR_HepG2_CellCycleArrest_72hr: Apredica 72-hour HepG2 Assay for Cell Cycle Arrest (AID 2282914). Particulars: high-content imaging, actives raise or lower the signal. A digest of the protocol:
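Cell cycle arrest in HepG2 was scored from nuclear DNA content after 72 hr compound treatment (0.39–200 uM). Activity, either gain or loss, was fitted against the DMSO baseline.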

The nature of test [10]: ACEA_ER_80hr: ACEA Biosciences xCELLigence Real-Time Cell Analysis on Estrogen Receptor Agonism for Proliferation (AID 2282667; active = hit-call score of the fitted dose curve at least 0.9, where 1 is the maximum). Particulars: T47D proliferation, impedance (xCELLigence), 80 h. A digest of the protocol: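 Cell-growth kinetics were measured by impedance in T47D cells treated continuously with compound (top 100 uM final, 1:4 steps, 8 points). Activity at 80 h was scored as signal gain over the DMSO baseline.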

Regarding `CC1(C)C(=O)N(Cl)C(=O)N1Cl`, the molecule was called inactive in test [1], in [2], in test [3], in [4], in [5] and in test [6]. Further, the result in test [7], in test [8] and in test [9] was inactive.
With `CC(=O)c1ccccc1`, the molecule was called inactive in test [1], in test [2], in [3], in [4], in [5] and in test [6]. In addition, the result in test [7], in test [8] and in test [9] was inactive.
As to `c1ccc2ncccc2c1`, the molecule was called inactive in [1], in test [2], in [3], in test [4], in test [5] and in [6]. Further, the result in test [7], in test [8] and in test [9] was inactive.
On to `c1ccc(C(O[C@@H]2CCCN(CCc3ccc4c(c3)OCO4)C2)c2ccccc2)cc1`, for which the AC50 in [1] is 83.5 µM (active); in test [3], 99.9 µM (active); in [4] it was 88.3 µM (active); in test [5], 96.3 µM (active); in [7], 100 µM (active); in test [8], 103 µM (active). Also, the call in test [2], in [6] and in [9] was inactive.
For `OC[C@H]1O[C@@H]2O[C@H]3[C@H](O)[C@@H](O)[C@@H](O[C@H]4[C@H](O)[C@@H](O)[C@@H](O[C@H]5[C@H](O)[C@@H](O)[C@@H](O[C@H]6[C@H](O)[C@@H](O)[C@@H](O[C@H]7[C@H](O)[C@@H](O)[C@@H](O[C@H]1[C@H](O)[C@H]2O)O[C@@H]7CO)O[C@@H]6CO)O[C@@H]5CO)O[C@@H]4CO)O[C@@H]3CO`, the molecule was classed as inactive in test [1], in [2], in test [3], in [4], in test [5] and in test [6]. For the same molecule, the outcome in test [7] and in [9] was inactive.
For `c1ccc2c(c1)-c1cccc3c1c-2cc1ccccc13`, the molecule was classed as inactive in [10], in test [1], in [2] and in [4]. Besides, the AC50 is 5.87 µM (active) in test [3]; 15.5 µM (active) in [5]; 70.4 µM (active) in test [6]; 8.67 µM (active) in test [7]; 2.38 µM (active) in test [9].
On to `CCCCCCCCN(C)C`, for which the molecule was classed as inactive in test [1], in [2], in test [3], in [4], in [5] and in test [6]. Also, the result in [7], in test [8] and in [9] was inactive.
Consider `COCc1nnc(-c2ccc[n+]([O-])c2)n1-c1c(Cl)c(Cl)cc2[nH]c(=O)c(=O)[nH]c12`, for which the molecule was called inactive in test [1], in test [2], in test [3], in [4], in test [5] and in [6]. Further, the molecule was called inactive in test [7] and in test [9].
Consider `COc1cc(C(C)C)c2c(c1)S(=O)(=O)N(COc1cc(=O)n3cccc(OCCN4CCCCC4)c3n1)C2=O`, for which the half-maximal activity concentration (AC50) in [1] was 17.7 µM (active); in test [3], 24.2 µM (active); in test [4] it was 15.8 µM (active); in test [5], 24 µM (active); in [6], 26.4 µM (active); in [7] it was 29.1 µM (active). Besides, the result in [2] and in test [9] was inactive.
`CCCOc1ccc(S(=O)(=O)N2CCN(CC)CC2)cc1-c1nc2c(CC)n(Cc3ccccn3)nc2c(=O)[nH]1`: the molecule was called inactive in test [1], in test [2], in test [3], in test [4], in test [5] and in [6]. In addition, the call in test [7] and in test [9] was inactive.
`CNC(C)=O`: the call in test [1], in test [2], in [3], in test [4], in [5] and in test [6] was inactive. Moreover, the call in [7] and in test [9] was inactive.
`NC(=O)N1c2ccccc2C=Cc2ccccc21`: the call in test [1], in test [2], in test [3], in [4], in test [5] and in test [6] was inactive. Further, the call in test [7] and in [9] was inactive.
Regarding `O=C(O)[C@H](O)[C@@H](O)C(=O)O`, the outcome in test [1], in [2], in test [3], in test [4], in test [5] and in test [6] was inactive. Further, the call in [7] and in test [9] was inactive.
Consider `O=c1[nH]cnc2c1ncn2[C@H]1CC[C@@H](CO)O1`, for which the molecule was called inactive in [1], in test [2], in test [3], in [4], in [5] and in test [7]. Besides, the molecule was called inactive in [9]. For the same molecule, the AC50 in test [6] is 0.039 µM (active).
Take `CCCCC(CC)C(=O)OCCOCCOCCOC(=O)C(CC)CCCC` (configuration not stated): the molecule was classed as inactive in test [1], in [2], in [3], in test [4], in test [5] and in test [6]. Further, the molecule was called inactive in test [7] and in test [8]. For the same molecule, the AC50 in test [9] was 79.2 µM (active).
For the molecule `NC(=O)N(O)[C@@H]1COc2cc(OCc3ccccc3)ccc21`, the molecule was classed as inactive in test [1], in test [2], in test [3], in test [4], in test [5] and in test [7]. In addition, the call in [9] was inactive. For the same molecule, the AC50 in test [6] was 52.2 µM (active).
Take `CCCc1ccccc1`: the outcome in test [1], in test [2], in test [3], in [4], in test [5] and in test [7] was inactive. In addition, the call in test [8] and in [9] was inactive. The concentration at half-maximal activity (AC50) in test [6] was 61.3 µM (active).
In the case of `COS(C)(=O)=O`, the molecule was called inactive in test [1], in [2], in [3], in test [4], in test [5] and in test [6]. Moreover, the call in test [7] and in test [9] was inactive.

As a reminder, the AC50 is the concentration at which the activity in the assay is half-maximal.
